Data from PubChem BioAssay (Tox21).
Records with an inconclusive call do not appear. Unmarked numbers belong to inactive results. Active and inactive are the calls of the source. Calls follow the shape of the dose curve; as a rule, active = well fitted curve in the direction sought with a large enough effect in the repeat runs; inconclusive = weak or mixed curves; inactive = no such curve, though single readings can be large; an effect the other way counts as inactive or inconclusive.

The compounds below were run against Voltage-gated inwardly rectifying potassium channel KCNH2 (Homo sapiens) (UniProt Q12809) (assay: Human Ether-a-go-go-Related Gene (hERG) channel small molecule antagonists: fluorescence cell-based qHTS assay (AID 1671200;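 as to activity change, negative = inhibition: hERG-expressing U2OS cells given a thallium stimulus after FluxOR II dye loading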)). Conditions: hERG-U2OS cells, FluxOR thallium flux fluorescence; series mostly up to 76.8 µM; activity change, negative = inhibition: at the top concentration.
How it was run: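 Measured: Tl+ flux via fluorescence (480/540 nm) in hERG-expressing U2OS cells after 1 h dye loading at room temperature.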
% is scaled to controls: 0 for no effect and ±100 for the full control effect; potency is read from the fitted curve at half-maximal effect.
Also: nearly all actives have a fitted effect of over 50% in size.

Sequence of Voltage-gated inwardly rectifying potassium channel KCNH2 (Homo sapiens) (Q12809 whole entry, looked up): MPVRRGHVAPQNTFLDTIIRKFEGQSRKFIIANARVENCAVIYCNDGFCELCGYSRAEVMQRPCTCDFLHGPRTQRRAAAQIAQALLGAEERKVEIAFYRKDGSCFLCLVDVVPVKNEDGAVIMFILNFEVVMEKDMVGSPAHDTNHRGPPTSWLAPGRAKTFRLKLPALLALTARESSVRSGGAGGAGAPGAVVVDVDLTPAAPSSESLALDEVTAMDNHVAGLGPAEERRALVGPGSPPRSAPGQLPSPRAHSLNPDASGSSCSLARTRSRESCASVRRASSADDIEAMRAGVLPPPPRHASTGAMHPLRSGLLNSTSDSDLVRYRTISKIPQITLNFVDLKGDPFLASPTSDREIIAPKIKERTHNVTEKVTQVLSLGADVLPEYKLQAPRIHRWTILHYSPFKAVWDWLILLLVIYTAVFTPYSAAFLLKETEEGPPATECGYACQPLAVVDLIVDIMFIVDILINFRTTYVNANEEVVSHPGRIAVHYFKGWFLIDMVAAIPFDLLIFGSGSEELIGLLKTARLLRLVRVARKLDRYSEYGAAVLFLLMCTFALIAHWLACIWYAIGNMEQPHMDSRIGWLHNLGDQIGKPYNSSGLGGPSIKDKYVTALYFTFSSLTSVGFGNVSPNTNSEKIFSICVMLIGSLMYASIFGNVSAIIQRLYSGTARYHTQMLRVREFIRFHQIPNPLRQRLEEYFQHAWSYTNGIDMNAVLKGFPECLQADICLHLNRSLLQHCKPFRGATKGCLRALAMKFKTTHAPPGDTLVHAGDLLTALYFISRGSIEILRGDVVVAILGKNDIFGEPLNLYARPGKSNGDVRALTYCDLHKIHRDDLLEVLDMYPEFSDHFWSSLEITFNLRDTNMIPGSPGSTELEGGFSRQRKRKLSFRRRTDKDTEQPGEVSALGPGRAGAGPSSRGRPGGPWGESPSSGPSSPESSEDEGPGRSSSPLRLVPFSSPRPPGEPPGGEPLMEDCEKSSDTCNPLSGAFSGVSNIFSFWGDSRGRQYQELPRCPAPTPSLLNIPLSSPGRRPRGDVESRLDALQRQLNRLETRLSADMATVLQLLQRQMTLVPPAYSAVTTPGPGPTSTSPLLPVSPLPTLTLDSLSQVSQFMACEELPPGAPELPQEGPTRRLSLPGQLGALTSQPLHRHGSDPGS

SMILES | activity change, negative = inhibition | Potency
CC(C)CCCC(=O)O | -2.1% | 
CC(N)CN (centres undefined) | -3.5% | 
CO[C@H]1C=CO[C@@]2(C)Oc3c(C)c(O)c4c(O)c(c5c(c4c3C2=O)=NC2(CCN(CC(C)C)CC2)N=5)NC(=O)/C(C)=C\C=C/[C@H](C)[C@H](O)[C@@H](C)[C@@H](O)[C@@H](C)[C@H](OC(C)=O)[C@@H]1C | -19.1% | 
C=C(C)C(=O)OCCOC(=O)CC(C)=O | 4.15% | 
CC(Cl)C(Cl)Cl (centres undefined) | 1.99% | 
O=C(O)c1cccc(O)c1 | 4.62% | 
O=C(CCCN1CCC(O)(c2ccc(Br)cc2)CC1)c1ccc(F)cc1 |  | 0.239 µM (active)
CCOC(=O)c1ccccc1OC | -0.239% | 
C[C@]12CCC(=O)C=C1C=C[C@@H]1[C@@H]2CC[C@@]2(C)[C@H]1CC[C@@]21CCC(=O)O1 | -4.39% [at 35.3 µM] | 
COC(=O)CC(=O)C(C)(C)C | 1.99% | 
CCn1cc(C(=O)O)c(=O)c2cc(F)c(N3CCNCC3)nc21 | -6.52% [at 35.3 µM] | 
COc1ccc(C(=O)c2cccc(O)c2)c(OC)c1 | 0.975% | 
CCCCC(CC)COC(=O)COc1ccc(Cl)cc1C (centres undefined) | -12.8% | 
Cc1cnc(C)c(C)n1 | 0.741% | 
CCCCC(=O)O[C@]1(C(=O)CO)CC[C@H]2[C@@H]3CCC4=CC(=O)CC[C@]4(C)[C@H]3[C@@H](O)C[C@@]21C | -4.08% [at 35.3 µM] | 
CC1C2CC(CC2C2CCCC(O)C2)C1(C)C (centres undefined) |  | 24.5 µM (active)
O=Cc1c(Cl)cccc1Cl | -6.91% | 
C=CC(=O)NCOCC(C)C | -0.889% | 
Cc1c(C(=O)NN2CCCCC2)nn(-c2ccc(Cl)cc2Cl)c1-c1ccc(Cl)cc1 |  | 2.13 µM (active)

SMILES | activity change, negative = inhibition | Potency
CC(C)CCCCCCOC(=O)CCCCC(=O)OCCCCCCC(C)C | 1.1% | 
C/C=C(\C)C(=O)OCCC(C)CCC=C(C)C (centres undefined) | -0.178% | 
CC1(C)O[C@@H]2C[C@H]3[C@@H]4CCC5=CC(=O)C=C[C@]5(C)[C@H]4[C@@H](O)C[C@]3(C)[C@]2(C(=O)CO)O1 | -0.775% [at 35.3 µM] | 
CCOC(=O)N1CCC(n2c(=O)[nH]c3cc(Cl)ccc32)CC1 | -2% [at 35.3 µM] | 
CC(=O)OCC(=O)[C@H]1CC[C@H]2[C@@H]3CCC4=CC(=O)CC[C@]4(C)[C@H]3CC[C@]12C | -9.55% [at 35.3 µM] | 
CCC(=O)Oc1ccc(/C(CC)=C(\CC)c2ccc(OC(=O)CC)cc2)cc1 | -20.5% | 
O=S1OCCO1 | 2.74% | 
C=CCCCCCCCCCCCCCCCC | -0.108% [at 6.97 µM] | 
CSc1ccc(Oc2ccc(S(N)(=O)=O)cc2CN(C)C)cc1C |  | 6.92 µM (active)
O=C(CCCCCCC(=O)Nc1ccccc1)NO | 3.36% [at 35.3 µM] | 
Cc1occc1C(=O)Nc1ccc(C(=O)N2CCC(F)(F)/C(=C\C(=O)N3CCC(N4CCCCC4)CC3)c3ccccc32)cc1 |  | 6.09 µM (active)
CCCCCCCC/C=C\CCCCCCCC(=O)OC(CO)CO | 0.89% | 
C[Si](NC1CCCCC1)(NC1CCCCC1)NC1CCCCC1 | 1.78% | 
CCOC(=O)c1ccccc1C | 2.53% | 
CC(=O)Nc1ccc(N)cc1 | -1.9% | 
O=C1NCCN1 | 0.0207% | 
CC(CCO)CCc1ccccc1 (centres undefined) | -1.1% | 
CCCOC(=O)c1ccc(C(=O)OCCC)nc1 | 3.77% | 

The compounds below were run against Cytochrome P450 3A4 (Homo sapiens) (UniProt P08684) (assay: Cytochrome P450 Family 3 Subfamily A Member 4 (CYP3A4) small molecule antagonists: luciferase reporter qHTS assay (AID 1671201)). Conditions: P450-Glo CYP3A4 enzyme, luciferin luminescence, 1 h; series mostly up to 115 µM; activity change, negative = inhibition: at the top concentration.
How it was run: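 Setup: enzyme-substrate mix, compound pin transfer, 10 min RT. Reaction: NADPH regeneration solution, 1 h RT. Readout: detection reagent stops turnover, luminescence measured after 20 min, expressed in relative luminescence units.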

Sequence of Cytochrome P450 3A4 (Homo sapiens) (P08684 whole entry, looked up): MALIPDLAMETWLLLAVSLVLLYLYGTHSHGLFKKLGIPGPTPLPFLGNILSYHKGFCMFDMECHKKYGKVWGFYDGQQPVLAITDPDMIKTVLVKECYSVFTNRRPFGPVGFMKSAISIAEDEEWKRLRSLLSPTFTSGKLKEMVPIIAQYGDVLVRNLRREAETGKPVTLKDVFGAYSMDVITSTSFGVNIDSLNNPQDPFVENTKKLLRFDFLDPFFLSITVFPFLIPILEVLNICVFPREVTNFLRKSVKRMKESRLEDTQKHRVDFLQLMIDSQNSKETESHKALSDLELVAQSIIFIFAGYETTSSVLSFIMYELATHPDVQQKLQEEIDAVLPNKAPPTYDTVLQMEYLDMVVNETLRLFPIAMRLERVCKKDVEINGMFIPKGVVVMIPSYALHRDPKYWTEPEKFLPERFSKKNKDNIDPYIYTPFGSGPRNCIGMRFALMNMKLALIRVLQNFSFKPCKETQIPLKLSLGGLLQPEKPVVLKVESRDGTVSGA

SMILES | activity change, negative = inhibition | Potency
CC(C)CCCC(=O)O | -4.23% | 
CC(N)CN (centres undefined) | 9.9% | 
CO[C@H]1C=CO[C@@]2(C)Oc3c(C)c(O)c4c(O)c(c5c(c4c3C2=O)=NC2(CCN(CC(C)C)CC2)N=5)NC(=O)/C(C)=C\C=C/[C@H](C)[C@H](O)[C@@H](C)[C@@H](O)[C@@H](C)[C@H](OC(C)=O)[C@@H]1C |  | 9.81 µM (active)
CC(Cl)C(Cl)Cl (centres undefined) | -15.5% | 
O=C(O)c1cccc(O)c1 | 8.44% | 
O=C(CCCN1CCC(O)(c2ccc(Br)cc2)CC1)c1ccc(F)cc1 | 322% [at 52.9 µM] | 
CCOC(=O)c1ccccc1OC | 22.3% | 
C[C@]12CCC(=O)C=C1C=C[C@@H]1[C@@H]2CC[C@@]2(C)[C@H]1CC[C@@]21CCC(=O)O1 | 131% [at 52.9 µM] | 
COC(=O)CC(=O)C(C)(C)C | 11.3% | 
CCn1cc(C(=O)O)c(=O)c2cc(F)c(N3CCNCC3)nc21 | 9.15% [at 52.9 µM] | 
COc1ccc(C(=O)c2cccc(O)c2)c(OC)c1 |  | 31.7 µM (active)
CC1=C(/C=C/C(C)=C\C=C\C(C)=C\C(=O)O)C(C)(C)CCC1 |  | 22.4 µM (active)
CCCCC(CC)COC(=O)COc1ccc(Cl)cc1C (centres undefined) |  | 8.94 µM (active)
Cc1cnc(C)c(C)n1 | 9.54% | 
CCCCC(=O)O[C@]1(C(=O)CO)CC[C@H]2[C@@H]3CCC4=CC(=O)CC[C@]4(C)[C@H]3[C@@H](O)C[C@@]21C |  | 3.47 µM (active)
O=Cc1c(Cl)cccc1Cl | -22.3% | 
C=CC(=O)NCOCC(C)C | -11.5% | 
Cc1c(C(=O)NN2CCCCC2)nn(-c2ccc(Cl)cc2Cl)c1-c1ccc(Cl)cc1 | 238% [at 52.9 µM] | 
CC(C)CCCCCCOC(=O)CCCCC(=O)OCCCCCCC(C)C | -21% | 

SMILES | activity change, negative = inhibition | Potency
C/C=C(\C)C(=O)OCCC(C)CCC=C(C)C (centres undefined) |  | 20 µM (active)
CC1(C)O[C@@H]2C[C@H]3[C@@H]4CCC5=CC(=O)C=C[C@]5(C)[C@H]4[C@@H](O)C[C@]3(C)[C@]2(C(=O)CO)O1 |  | 3.47 µM (active)
CCOC(=O)N1CCC(n2c(=O)[nH]c3cc(Cl)ccc32)CC1 | 80.1% [at 52.9 µM] | 
CC(=O)OCC(=O)[C@H]1CC[C@H]2[C@@H]3CCC4=CC(=O)CC[C@]4(C)[C@H]3CC[C@]12C | 335% [at 52.9 µM] | 
CCC(=O)Oc1ccc(/C(CC)=C(\CC)c2ccc(OC(=O)CC)cc2)cc1 | 79.4% | 
CC(C)(C)CC(C)(C)c1ccc(OCCO)cc1 |  | 17.7 µM (active)
O=S1OCCO1 | 9.34% | 
C=CCCCCCCCCCCCCCCCC | 6.02% [at 10.5 µM] | 
CSc1ccc(Oc2ccc(S(N)(=O)=O)cc2CN(C)C)cc1C | 9.89% | 
O=C(CCCCCCC(=O)Nc1ccccc1)NO | -0.0842% [at 52.9 µM] | 
Cc1occc1C(=O)Nc1ccc(C(=O)N2CCC(F)(F)/C(=C\C(=O)N3CCC(N4CCCCC4)CC3)c3ccccc32)cc1 |  | 0.394 µM (active)
CCCCCCCC/C=C\CCCCCCCC(=O)OC(CO)CO |  | 17.8 µM (active)
C[Si](NC1CCCCC1)(NC1CCCCC1)NC1CCCCC1 | 11.5% | 
CCOC(=O)c1ccccc1C | 1.7% | 
CC(=O)Nc1ccc(N)cc1 |  | 28.7 µM (active)
O=C1NCCN1 | -4.22% | 
CC(CCO)CCc1ccccc1 (centres undefined) | 42.4% | 
CCCOC(=O)c1ccc(C(=O)OCCC)nc1 | 176% | 
